TbREL1 inh = TbREL1 inhibition, primary screen; TbREL1 RNA ligation, FRET fluorescence; inhibition, % at 9.66 µM; 0.49% of 89,000 active;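 active means inhibition above the mean inhibition across all screened compounds plus 3 SD, cut at about 11% in these data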;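 further: 0% = plate median of test wells and 100% = NSC42067 control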
Target sequence (P86926 whole entry, looked up): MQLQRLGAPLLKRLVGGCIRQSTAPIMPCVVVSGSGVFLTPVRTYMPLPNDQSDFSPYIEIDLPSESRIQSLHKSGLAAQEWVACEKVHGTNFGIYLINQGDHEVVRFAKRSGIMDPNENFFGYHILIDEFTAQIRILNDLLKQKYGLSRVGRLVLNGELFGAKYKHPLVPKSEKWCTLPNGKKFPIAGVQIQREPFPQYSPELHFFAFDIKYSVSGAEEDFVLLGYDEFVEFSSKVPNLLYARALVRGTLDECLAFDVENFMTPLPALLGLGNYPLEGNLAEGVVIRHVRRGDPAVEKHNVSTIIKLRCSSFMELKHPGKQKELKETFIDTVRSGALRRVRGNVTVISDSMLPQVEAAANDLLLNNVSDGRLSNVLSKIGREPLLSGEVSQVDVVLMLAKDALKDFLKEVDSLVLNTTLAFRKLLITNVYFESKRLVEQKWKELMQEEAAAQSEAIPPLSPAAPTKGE
Starred values were filed as active, the others as inactive. This excerpt belongs to a sample that is enriched for hits.

How did CCN(CC)CCOC(=O)c1ccc(NC(=O)c2ccc(Cl)c(S(=O)(=O)N3CCCCCC3)c2)cc1 do in these assays?
TbREL1 inh: 3.9

Results for O=C(CSc1nc2ccccc2n1CCc1ccccc1)c1ccc(O)c(O)c1 ?
TbREL1 inh: 9.1

How did Cc1ccc(OCCn2c(CCNC(=O)c3ccc(F)cc3F)nc3ccccc32)cc1 do in these assays?
TbREL1 inh: -3.7

How did Cc1nc(N/N=C/c2cccc(F)c2)cc(N2CCOCC2)n1 do in these assays?
TbREL1 inh: 2.8

Results for C[C@@H](CN1C2=NC[C@H](Cc3ccccc3)N2C[C@H]1Cc1ccc(O)cc1)NC(=O)CCC1CCCCC1 ?
TbREL1 inh: 9.3

How did O=C(CN(Cc1ccc(F)cc1)C(=O)CNS(=O)(=O)c1ccc(F)cc1)NCc1ccco1 do in these assays?
TbREL1 inh: -3.8

Results for CN(C(=O)/C=C/c1ccco1)c1ccccc1C(=O)O ?
TbREL1 inh: 1.9

How did COc1ccc(-c2c[n+](CC(=O)OC3CC(C)CCC3C(C)C)c3n2CCC3)cc1 (configuration not stated) do in these assays?
TbREL1 inh: 14.9*

What do the screens show for `C[C@H](CO)N1C[C@H](C)[C@@H](CN(C)CC2CCCCC2)Oc2c(NS(=O)(=O)c3cn(C)cn3)cccc2C1=O`?
TbREL1 inh: -2.8

Results for COc1ccc(CN(C)CCc2ccccn2)c(OC)c1OC ?
TbREL1 inh: 18.5*

What do the screens show for `c1ccc2c(c1)N=C(N1CCN(Cc3ccc4c(c3)OCO4)CC1)c1ccccc1S2`?
TbREL1 inh: -0.4

Results for CC(C)CNC(=O)CC(c1ccccc1)c1ccccc1 ?
TbREL1 inh: -1.8

How did CN(C(=O)c1cccc(NC(=O)Cc2cccc(NC(=O)C3CCN(C(=O)c4ccccc4)CC3)c2)c1)C1CC1 do in these assays?
TbREL1 inh: 2.2

How did Clc1ccc(CSc2nnc3ccccn23)c(Cl)c1 do in these assays?
TbREL1 inh: 6.0

What do the screens show for `Cc1ccc(C2C=NN(c3ccccc3)C2=O)cc1` (configuration not stated)?
TbREL1 inh: -4.0

Results for COc1c(O)cc2oc(-c3ccc(O)cc3)cc(=O)c2c1O ?
TbREL1 inh: -1.6

Results for CC(CNC(=O)[C@H]1O[C@@H](n2cnc3c(=O)[nH]c(N)nc32)[C@H](O)[C@@H]1O)c1ccccc1 (some centres not stated) ?
TbREL1 inh: -0.5

What do the screens show for `C[C@@H]1[C@@H](c2ccccc2)OC(O)([C@H](Cc2ccccc2)NC(=O)OC(C)(C)C)CN1C` (some centres not stated)?
TbREL1 inh: -3.2

What do the screens show for `CCN1C(=NCc2ccc(OC)cc2)N[C@@H](c2ccccc2)[C@H](C(=O)OC)[C@H]1C`?
TbREL1 inh: -1.7

Results for Cn1cc(CCCC(=O)NCc2ccc(F)cc2)c2ccccc21 ?
TbREL1 inh: -11.1

How did CCOc1ccc(CN(C)C(=O)CNC(=O)Cc2cccc3ccccc23)cc1 do in these assays?
TbREL1 inh: -1.3

Results for Cc1occc1C(=O)N/N=C/C(Br)=C/c1ccccc1 ?
TbREL1 inh: 11.0*

Results for CC(=O)Nc1ccc(OCC(O)CNC2CCCC2)cc1 (configuration not stated) ?
TbREL1 inh: -0.1

What do the screens show for `O=C(Nc1cccnc1)c1ccc(NS(=O)(=O)c2cccc([N+](=O)[O-])c2)cc1`?
TbREL1 inh: 10.6

What do the screens show for `C#CCOCCOCCOCCNc1nc(N2CCN(C(=O)[C@H](CCC(=O)O)n3cc(C(N)Cc4ccc(O)cc4)nn3)CC2)nc(N2CCN(C(=O)[C@H](CCC(=O)O)n3cc(C(N)Cc4ccc(O)cc4)nn3)CC2)n1` (some centres not stated)?
TbREL1 inh: 3.2

Results for CC(NC(=O)C1CC(=O)N(c2ccc3c(c2)OCCO3)C1)c1ccccc1 (configuration not stated) ?
TbREL1 inh: -3.4

Results for O=C(CCc1nnc(CCCCc2ccccc2)o1)N1CCN(CCO)CC1 ?
TbREL1 inh: -1.3

How did O=C(O)c1cc(N2N=C(C(F)(F)F)/C(=C/C=C/c3ccco3)C2=O)ccc1Cl do in these assays?
TbREL1 inh: 97.6*

Results for Cc1ccc2c(c1)N(C(C)C(=O)NCCc1ccccc1)C(=O)CO2 (configuration not stated) ?
TbREL1 inh: 1.5

Results for Cc1c(NC(=O)/C=C/c2cn(-c3ccccc3)nc2-c2ccc(F)cc2)c(=O)n(-c2ccccc2)n1C ?
TbREL1 inh: -1.9

How did Cc1ccc(C)c(NC(=O)CN(C)C(=O)c2ccc(Cl)nc2)c1 do in these assays?
TbREL1 inh: 11.1*

How did COc1cc(OC)c(-c2c3cc(O)c(=O)cc-3oc3cc(O)c(O)cc23)cc1OC do in these assays?
TbREL1 inh: 20.3*

What do the screens show for `O=S(=O)(c1ccc(F)cc1)N1CCC(N2CCCCCC2)CC1`?
TbREL1 inh: 1.1

Results for O=c1c(-c2ccc(O)cc2)coc2cc(OC3OC(CO)C(O)C(O)C3O)cc(O)c12 (configuration not stated) ?
TbREL1 inh: 0.0

How did N#Cc1c(Cl)c(Cl)c2nnc(-c3ccc(Br)cc3)n2c1Cl do in these assays?
TbREL1 inh: 16.1*

What do the screens show for `Cc1ccc(C(=O)NCCn2c(N)c(C#N)c3nc4ccccc4nc32)cc1`?
TbREL1 inh: -1.6

How did CCCC(C(=O)NCc1ccco1)N(CC1CCCO1)C(=O)CNS(=O)(=O)c1ccc(F)cc1 (configuration not stated) do in these assays?
TbREL1 inh: -1.8

What do the screens show for `CN1CCN(c2ccc(NC(=O)c3cccs3)cc2)CC1`?
TbREL1 inh: 5.2

What do the screens show for `Cc1cccc(N2CCN(CC(O)COCc3cccs3)CC2)c1C` (configuration not stated)?
TbREL1 inh: -2.8

Results for COC(=O)C1=C(C)N(Cc2ccccc2)C(=NCc2ccccc2)N[C@H]1c1ccccc1 ?
TbREL1 inh: 5.3

How did CCNc1ccc(S(=O)(=O)N(C)C)cc1[N+](=O)[O-] do in these assays?
TbREL1 inh: -2.8

What do the screens show for `CCC(c1nnnn1C1CCCC1)N1CCN(C/C=C/c2ccccc2)CC1` (configuration not stated)?
TbREL1 inh: -2.3

Results for CSCCC(NC(=O)c1ccc(Cl)cc1)C(=O)NC(C)(C)C (configuration not stated) ?
TbREL1 inh: -1.6

What do the screens show for `Cc1nc2c(C)[n+](CC(=O)c3ccccc3)ccc2n1C`?
TbREL1 inh: 1.9

How did Cc1ccc(-n2c(CSc3nc(C)cc(C)n3)nnc2SCC(=O)NCc2ccco2)cc1 do in these assays?
TbREL1 inh: -3.2

Results for C#CCOCCOCCOCCNc1nc(N2CCOCC2)nc(N2CCN(C(=O)CCCCCCCCCCNC(=O)[C@@H]([C@H](C)CC)n3cc(CCCCCN)nn3)CC2)n1 ?
TbREL1 inh: 13.5*

Results for O=C(CSc1nc2ccccc2s1)Nc1cc(C(=O)O)cc(C(=O)O)c1 ?
TbREL1 inh: 3.7

Results for CCOC(=O)C1=C(C)N(C)C(=O)NC1c1cccc([N+](=O)[O-])c1 (configuration not stated) ?
TbREL1 inh: -0.7

How did Clc1ccccc1Nc1nc2ccccc2o1 do in these assays?
TbREL1 inh: 3.9

What do the screens show for `O=C(NN1C(=O)/C(=C/C=C/c2ccco2)SC1=S)c1ccccc1O`?
TbREL1 inh: 86.0*

What do the screens show for `CCCCCCn1cc(CN(C)C2CN(Cc3cn(CCCCCC)nn3)S(=O)(=O)C2)nn1` (configuration not stated)?
TbREL1 inh: -4.0

What do the screens show for `CC(C)c1csc2nc3n(c(=O)c12)CCCCC3`?
TbREL1 inh: 5.2

What do the screens show for `COCCN(Cc1ccccc1)C(=O)c1cccc(S(=O)(=O)N2CCCc3ccccc32)c1`?
TbREL1 inh: -2.0
